About 83,000 compounds went through this panel and 20% of them were active in at least one assay; those are over-represented in the sample as a whole.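 Step 1: grow cells in 96-well plates. Step 2: add test compound at a single concentration. Step 3: incubate 48 h. Step 4: record percent growth.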 Values without a mark were called inactive. Activity calls are given as the source filed them. How the source made its calls: active means growth percent below 10; inactive means the rest.

Holding throughout (experiment): NCI-60 one-dose screen, 48 h (100 = growth as untreated, 0 = no growth, -100 = all killed)
Common to all, as to conditions: 10 µM unless noted

Test [1] relates to SK-MEL-2 melanoma.
Test [2] deals with EKVX NSCLC.
Test [3] concerns SN12C renal.
The test system of test [4] is UO-31 renal.
Test [5] relates to TK-10 renal.
In test [6] the test system is ACHN renal.
Test [7] has as its system CAKI-1 renal.
Test [8] has as its system A498 renal.
The subject of test [9] is CCRF-CEM leukemia.
In test [10] the test system is SR leukemia.
For test [11], the system named is RPMI-8226 leukemia.
Test [12] deals with OVCAR-8 ovarian.
Test [13] relates to OVCAR-5 ovarian.
The subject of test [14] is OVCAR-4 ovarian.
Test [15] has as its system SK-OV-3 ovarian.
Test [16] relates to IGROV1 ovarian.
Test [17] relates to OVCAR-3 ovarian.
The test system of test [18] is HS 578T breast.
In test [19] the test system is NCI/ADR-RES ovarian.
The test system of test [20] is MOLT-4 leukemia.

`Cc1nc2sc(C(=O)Nc3cccc4ccccc34)c(N)c2cc1C(O)c1ccccc1` (stereo unspecified): the growth was 25.3% in test [1]; 39.4% in [2]; 12.7% in test [3]; 33.4% in [4]; 52.6% in [5]; 24.4% in [6]. In addition, the growth is 29.5% in [7]; -13.7% (active) in test [8]; 6.95% (active) in test [9]; -1.98% (active) in test [10]; 0.145% (active) in test [11]; 5.13% (active) in [12]. The growth in test [13] is 37.4%; in test [14] it was 60%; in [15], 8.83% (active); in test [16] it was 14.4%; in [17], -5.29% (active); in [18] it was 8.1% (active). The growth in [19] was 2.93% (active).

As for `COc1cc(-c2cncn2-c2ccc(-c3nc4ccc(F)cc4s3)cc2)ccc1F`, the growth in test [1] was 37.7%; in [2] it was 95.8%; in test [3] it was 94.7%; in test [4], 71.9%; in test [5] it was 92.1%; in test [6], 3.23% (active). Besides, the growth was 25.7% in test [7]; 74.5% in test [8]; 81.5% in [9]; 63.6% in [20]; 53.6% in [11]; 78.1% in test [12]. Also, the growth was 85.6% in test [14]; 106% in [15]; 52.8% in test [16]; 97.5% in [17]; 97.4% in test [18]; 80.3% in [19].

With `CC(=O)O[C@H]1CC2CCC3C(CC[C@@]4(C)C3C[C@H]([N+]3(C)CCCCC3)[C@@H]4OC(C)=O)[C@@]2(C)C[C@@H]1N1CCCCC1` (stereo partly specified), the growth in [1] is 111%; in [2], 97.7%; in test [3], 93%; in [4], 83.3%; in test [5] it was 108%; in [6], 104%. In addition, the growth in test [7] was 88.1%; in [8], 111%; in test [9], 103%; in test [10], 99.5%; in test [11], 110%; in test [12] it was 98.1%. In addition, the growth was 110% in [13]; 103% in test [14]; 106% in test [15]; 111% in [16]; 112% in test [17]; 65% in test [18]. Besides, the growth in test [19] was 103%.

With `O=C(/C=C/c1cccc(Cl)c1)c1cccc(OCCCOc2cccc(C(=O)/C=C/c3cccc(Cl)c3)c2)c1`, the growth was 116% in test [1]; 99% in test [2]; 96.4% in test [3]; 66.8% in test [4]; 125% in test [5]; 97.3% in test [6]. Besides, the growth is 70.4% in [7]; 102% in test [8]; 98.1% in test [9]; 37.1% in test [10]; -8.65% (active) in [11]; 98.2% in [12]. Further, the growth in test [13] was 113%; in test [14] it was 102%; in [15] it was 107%; in test [16], 92.7%; in test [17], 102%; in [18] it was 105%. Also, the growth in [19] is 99.6%.

Consider `COc1ccc(OC)c(-c2nc(SCC(=O)c3ccc(C#N)cc3)[nH]c(=O)c2C#N)c1`, for which the growth in test [1] was 104%; in test [2] it was 105%; in [3], 107%; in [4] it was 76.9%; in [5], 103%; in test [6], 97.7%. Further, the growth in test [7] was 96.8%; in [8] it was 106%; in test [9] it was 106%; in [10], 97.3%; in test [11], 114%; in test [12], 99.3%. The growth in test [13] was 89.5%; in test [14], 106%; in [15] it was 78%; in test [16], 96.4%; in [17] it was 89.4%; in test [18], 102%. For the same compound, the growth in test [19] was 97.4%.

For `CC(C)=CCC[C@](C)(O)[C@H]1CC[C@]2(C)[C@@H]1CC[C@@H]1[C@@]3(C)C/C(=C/c4ccco4)C(=O)C(C)(C)[C@@H]3CC[C@]12C`, the growth in [1] is 109%; in test [2], 101%; in test [3], 97%; in [4] it was 88.7%; in test [5] it was 103%; in test [6], 102%. Further, the growth is 90.7% in [7]; 86.3% in test [8]; 101% in test [9]; 104% in test [20]; 101% in test [11]; 104% in test [12]. Also, the growth was 102% in [13]; 106% in [14]; 109% in test [15]; 107% in test [16]; 103% in test [17]; 94.5% in test [18]. Further, the growth in [19] is 104%.

Consider `COc1cccc(CNc2ccc3ncnc(Nc4ccc(F)c(Cl)c4)c3c2)c1`, for which the growth in test [1] was 94.9%; in test [2], 26%; in test [3] it was 52.8%; in test [4], 32.5%; in test [5] it was 29.8%; in test [6], 26.2%. The growth in test [7] is 34.6%; in test [8] it was 45.1%; in test [9] it was 75.1%; in test [10], 50.5%; in [11], 68.3%; in test [12], 59.3%. Moreover, the growth in test [13] was 72.2%; in [14], 60.6%; in test [15], 42.6%; in test [16] it was 36.8%; in test [17] it was 53.8%; in [18] it was 87.4%. Also, the growth in test [19] is 54.7%.

In the case of `O=C(Nc1nc(-c2ccc(Cl)cc2)nc2c1sc(=S)n2-c1ccccc1)C(F)(F)F`, the growth in test [1] is 43.3%; in test [2] it was 55%; in test [3] it was 57%; in [4], -41.9% (active); in test [5], -31.9% (active); in test [6], -48.5% (active). Besides, the growth was 20.2% in test [7]; -8.62% (active) in test [8]; 72.2% in test [9]; 19.9% in [10]; 51.2% in test [11]; 27.1% in test [12]. Moreover, the growth in test [13] was 62.6%; in test [14], -53.5% (active); in test [15], 25.2%; in test [16] it was 32.9%; in test [17], 16.8%; in test [18], 11.5%. The growth in [19] is 32%.

Source of the values: PubChem BioAssay (NCI).
